In PubChem BioAssay (NCI):
This is part of a sample that, as a whole, favours compounds with a hit. Of some 83,000 tested, about 20% had one in any assay.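 Cells were grown in 96-well plates and exposed to the test compound at a single concentration for 48 hours; results are reported as percent growth, with values below 10 considered active.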 Activity calls are given as the source filed them.

What was measured:
Experiment in all cases: NCI-60 one-dose screen, 48 h (100 = growth as untreated, 0 = no growth, -100 = all killed)
Conditions in all cases: 10 µM unless noted
BT-549 breast = system: BT-549 breast
MDA-MB-435 melanoma = system: MDA-MB-435 melanoma
SW-620 colon = system: SW-620 colon
HCT-116 colon = system: HCT-116 colon
KM12 colon = system: KM12 colon
MCF7 breast = system: MCF7 breast
HCC-2998 colon = system: HCC-2998 colon

Measured: growth

CC[C@@H]1OC(=O)[C@H](C)[C@@H](O[C@H]2C[C@@](C)(OC)[C@@H](O)[C@H](C)O2)[C@H](C)[C@@H](O[C@@H]2O[C@H](C)C[C@H](N(C)C)[C@H]2O)[C@](C)(O)C[C@@H](C)[C@@H]2N[C@@H](COCCOC)O[C@H]([C@H]2C)[C@]1(C)O
inactive: BT-549 breast 92.2% | MDA-MB-435 melanoma 106% | SW-620 colon 111% | HCT-116 colon 85.6% | KM12 colon 126%

CSc1ncc2ncn(C3OC(CO)C(O)C3O)c2n1 (centres undefined)
inactive: BT-549 breast 118% | MDA-MB-435 melanoma 104% | MCF7 breast 122% | HCT-116 colon 102% | HCC-2998 colon 124% | KM12 colon 113%

CCOC(=O)C1=C(COCCN)NC(C)=C(C(=O)OC)C1c1ccccc1Cl (centres undefined)
inactive: BT-549 breast 86.5% | MDA-MB-435 melanoma 68.7% | SW-620 colon 53.4% | HCT-116 colon 45.9% | KM12 colon 68.9%
active: HCC-2998 colon 3.32%

Cc1ccsc1/C=C/C1=NCCCN1C
inactive: BT-549 breast 102% | MDA-MB-435 melanoma 103% | SW-620 colon 105% | HCT-116 colon 103% | HCC-2998 colon 102% | KM12 colon 114%

CO[C@H]1CC(O[C@@H]2/C(C)=C/C[C@@H]3C[C@@H](C[C@]4(CC[C@H](C)[C@@H](C5CCCCC5)O4)O3)OC(=O)[C@@H]3C=C(C)/C(=N/O)[C@H]4OC/C(=C\C=C\[C@@H]2C)[C@]43O)O[C@@H](C)C1O (some centres undefined)
active: BT-549 breast -88.3% | MDA-MB-435 melanoma -86.1% | SW-620 colon -73.2% | HCT-116 colon -95.6% | HCC-2998 colon -78.1% | KM12 colon -88.8%

NC(N)=NN=c1c(=O)c2ccccc2c1=O
active: SW-620 colon -67% | HCT-116 colon -37.8%
inactive: BT-549 breast 92.3% | MDA-MB-435 melanoma 12.7% | HCC-2998 colon 112% | KM12 colon 73.8%

OC(Cc1cccnc1)c1ccccc1 (centres undefined)
inactive: BT-549 breast 107% | MDA-MB-435 melanoma 110% | MCF7 breast 104% | HCT-116 colon 107% | HCC-2998 colon 107%

Cc1ccc(C=C2C(Cl)=C(Cl)C(Cl)=C2Cl)cc1
active: BT-549 breast -31.3% | MDA-MB-435 melanoma -61.9% | MCF7 breast -23.8% | HCT-116 colon -100% | HCC-2998 colon -94.8% | KM12 colon -79.6%

CCCCCCCCCCC[C@@H](C[C@H]1OC(=O)[C@H]1CCCCCC)OC(=O)[C@@H](CC(C)C)NC=O
inactive: BT-549 breast 31.6% | MDA-MB-435 melanoma 69% | SW-620 colon 77.6% | HCT-116 colon 34% | HCC-2998 colon 55.1% | KM12 colon 53%

O=[N+]([O-])c1ccc(Oc2cccc(C(F)(F)F)c2)c([N+](=O)[O-])c1
active: BT-549 breast 3.1% | MDA-MB-435 melanoma -16.6% | HCT-116 colon 3.46%
inactive: MCF7 breast 112% | HCC-2998 colon 92.5% | KM12 colon 86.2%

CC(=O)O[C@H]1C(=O)[C@@]2(C)C([C@H](OC(=O)c3ccccc3)[C@]3(O)C[C@H](OC(=O)[C@H](O)[C@@H](NC(=O)c4ccccc4)c4ccccc4)C(C)=C1C3(C)C)[C@]1(OC(C)=O)CO[C@@H]1C[C@@H]2O (some centres undefined)
inactive: BT-549 breast 30.5% | SW-620 colon 43.4%
active: MDA-MB-435 melanoma -11.5% | HCT-116 colon 7.81% | HCC-2998 colon -22.4% | KM12 colon 9.05%

COc1ccc(-c2c(N)noc2-c2cc(OC)c3c(c2)OCCO3)cc1
active: MDA-MB-435 melanoma -7.52% | HCT-116 colon 0.565% | KM12 colon 0.643%
inactive: BT-549 breast 20.4% | SW-620 colon 27% | HCC-2998 colon 18.9%

Cc1c(N(C)CS(=O)(=O)O)c(=O)n(-c2ccccc2)n1C
inactive: BT-549 breast 96.5% | MDA-MB-435 melanoma 103% | SW-620 colon 108% | HCT-116 colon 105% | HCC-2998 colon 121% | KM12 colon 109%

C[C@@H]1CC[C@H]2[C@@H](C)C(O)O[C@@H]3O[C@]4(C)CC[C@@H]1[C@]32OO4 (some centres undefined)
active: MDA-MB-435 melanoma 2.52% | HCT-116 colon 8.03%
inactive: BT-549 breast 32.3% | SW-620 colon 17.5% | HCC-2998 colon 41.3% | KM12 colon 18.3%

CC[N+](CC)(CCOCCOCC[N+](CC)(CC)Cc1ccc([N+](=O)[O-])cc1)Cc1ccc([N+](=O)[O-])cc1
inactive: BT-549 breast 107% | SW-620 colon 101% | MCF7 breast 104% | HCT-116 colon 97.8% | HCC-2998 colon 98.1% | KM12 colon 101%

c1cnc2n[nH]c(Nc3ncnc4c3sc3ncccc34)c2c1
inactive: BT-549 breast 106% | SW-620 colon 101% | MCF7 breast 91.3% | HCT-116 colon 96.2% | HCC-2998 colon 108% | KM12 colon 103%

O=C(c1ccccc1)c1ccco1
inactive: BT-549 breast 97.8% | SW-620 colon 110% | MCF7 breast 93.2% | HCT-116 colon 102% | KM12 colon 107%

CCOc1nc(-c2ccccc2)cc2c(O)c(C(=O)n3nc(C)cc3C)[nH]c(=O)c12
inactive: BT-549 breast 99.9% | SW-620 colon 115% | MCF7 breast 101% | HCT-116 colon 101% | HCC-2998 colon 112% | KM12 colon 106%

Cn1cc(-c2csc(-c3cn(C)c4ncccc34)n2)c2cc(Br)cnc21
inactive: MDA-MB-435 melanoma 55.2% | SW-620 colon 89.4% | MCF7 breast 70.2% | HCT-116 colon 90.6% | HCC-2998 colon 98% | KM12 colon 83.1%

COc1cccc2c1C(=O)c1c(O)c3c(c(O)c1C2=O)C[C@@](O)(/C(C)=N/NC(=O)c1cccc([N+](=O)[O-])c1)C[C@@H]3OC1CC(N)C(O)C(C)O1 (some centres undefined)
active: BT-549 breast -14.9% | SW-620 colon -43.5% | MCF7 breast -8.97% | HCT-116 colon -53.8% | KM12 colon -39.2%

CC(=O)Oc1c(C)c(OC(C)=O)c2c(c1C(C)=O)OC1CC(=O)C(C(C)=O)=C(O)C21C (centres undefined)
inactive: BT-549 breast 90.4% | SW-620 colon 105% | MCF7 breast 97% | HCT-116 colon 100% | HCC-2998 colon 102% | KM12 colon 105%

Cc1c(NCc2nnc3n(Cc4ccccc4)c(=O)c4c5c(sc4n23)CCCC5)c(=O)n(-c2ccccc2)n1C
inactive: BT-549 breast 91.7% | SW-620 colon 103% | MCF7 breast 85.1% | HCT-116 colon 88.1% | KM12 colon 98.8%

CSc1nc2c(c(=O)n1C)C(c1ccccc1)C1=C(N2)/C(=C/c2ccccc2)CCC1 (centres undefined)
inactive: BT-549 breast 37.9% | SW-620 colon 47.1% | MCF7 breast 56.7% | HCT-116 colon 39.5% | HCC-2998 colon 71.4% | KM12 colon 71.4%

O=C1c2ccccc2C(=O)c2c1cccc2-n1nnc2ccccc21
inactive: BT-549 breast 113% | SW-620 colon 105% | MCF7 breast 112% | HCT-116 colon 86.5% | HCC-2998 colon 83.4% | KM12 colon 110%

CN(C(=O)c1ccccc1)N(C)C(=O)c1ccccc1
inactive: BT-549 breast 97% | SW-620 colon 106% | MCF7 breast 95.2% | HCT-116 colon 100% | KM12 colon 113%

C=C(C)[C@@H]1C/C=C(/C=O)CC[C@@H]2O[C@@]2(C)CC/C=C(\C)CC1
inactive: MDA-MB-435 melanoma 107% | SW-620 colon 115% | MCF7 breast 106% | HCT-116 colon 105% | HCC-2998 colon 126% | KM12 colon 122%

O=C(C(Br)Br)C(Br)C(Br)c1ccccc1 (centres undefined)
inactive: BT-549 breast 95.8% | MCF7 breast 69.7% | HCT-116 colon 24.7% | HCC-2998 colon 112% | KM12 colon 102%
active: SW-620 colon -46.9%

O=[N+]([O-])c1ccc(N/N=C/c2c(O)ccc3ccccc23)nc1
inactive: MDA-MB-435 melanoma 58.5% | SW-620 colon 48.7% | MCF7 breast 17.3% | HCT-116 colon 25.9% | HCC-2998 colon 54.2% | KM12 colon 44.2%

COC(=O)CCC1=C(C)/C(=C/c2[nH]c(-c3ccc[nH]3)cc2OC)N=C1C
active: MDA-MB-435 melanoma -13.5% | SW-620 colon 8.99% | MCF7 breast 1.82% | HCT-116 colon -61.8% | HCC-2998 colon 9.8% | KM12 colon 5.49%

O=C(Nc1nc(-c2ccc(Cl)cc2)cs1)c1cc(O)c(O)c(O)c1
inactive: BT-549 breast 24.6% | SW-620 colon 25.3% | MCF7 breast 28.3% | HCT-116 colon 17.7% | KM12 colon 51.3%

ClC1=C(Cl)C(Cl)=C(Cl)C1=C/C=C/c1ccccc1
active: BT-549 breast -12.6% | SW-620 colon -55.2% | MCF7 breast -19.6% | HCT-116 colon -98% | HCC-2998 colon -93.3% | KM12 colon -77.8%

CCN(CC)CCNc1ccc(Cl)cc1Cl
inactive: BT-549 breast 106% | SW-620 colon 104% | MCF7 breast 107% | HCT-116 colon 96.8% | HCC-2998 colon 97.4% | KM12 colon 110%

Cc1cc(C(C)(C)c2cc(C)c(O)c(CN(C)C)c2)cc(CN(C)C)c1O
inactive: MDA-MB-435 melanoma 78.1% | SW-620 colon 92.7% | MCF7 breast 96.4% | HCT-116 colon 55.1% | HCC-2998 colon 82.1% | KM12 colon 101%

Cc1c(C(N)=O)sc2c1c(=O)n(Cc1ccccc1)c1nnc(SCC(=O)Nc3ccc(Cl)cc3)n21
inactive: BT-549 breast 67.7% | SW-620 colon 35.6% | MCF7 breast 31.6% | HCC-2998 colon 18.1% | KM12 colon 55.3%
active: HCT-116 colon 2.83%

N#CCCN(CCO)c1ccccc1
inactive: BT-549 breast 91.7% | SW-620 colon 102% | MCF7 breast 93.6% | HCT-116 colon 100% | KM12 colon 110%

COc1ccc(C2CC(c3ccc(OC)c(OC)c3)=NN2C(=O)c2cc(OC)c(OC)c(OC)c2)c(OC)c1 (centres undefined)
inactive: BT-549 breast 63.2% | SW-620 colon 62.2% | MCF7 breast 35.1% | HCT-116 colon 68.7% | HCC-2998 colon 96.5% | KM12 colon 61.5%

NS(=O)(=O)c1ccc(NC2=C(Cl)C(=O)c3ccccc3C2=O)cc1
inactive: BT-549 breast 84.4% | SW-620 colon 95% | MCF7 breast 72.8% | HCT-116 colon 65% | KM12 colon 123%

O=C(C(=O)N1CCCCC1)c1ccc(OC2OC(CO)C(O)C(O)C2O)cc1 (centres undefined)
inactive: BT-549 breast 116% | SW-620 colon 109% | MCF7 breast 94.3% | HCT-116 colon 109% | HCC-2998 colon 108% | KM12 colon 115%
